A selection: hits, their analogues and other compounds. The true share with any hit is near 1.3%.
NCOA3 inh: inhibitors of human steroid receptor coactivator 3 (SRC3); HEK293 GAL4-SRC3 luciferase reporter, luminescence; hit rate 0.17% among 360,000; inhibition, % at 3.6 µM; AID 588352; Q9Y6Q9;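 active = inhibition above a per-campaign cutoff, the mean of all compounds plus 3 SD, cut at about 60% in these data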;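 also: 0% = DMSO-treated cells and 100% = gossypol-treated cells at 36 µM; higher means less SRC3-driven luciferase light from the GAL4 reporter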
LRH-1 inv ag: suppresses constitutive activity of human LRH-1; O00482; inhibition, % at 3.6 µM; hit rate 0.13% among 360,000; HEK293T StAR-luciferase reporter, LRH-1 transfected, 24 h;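 active = inhibition above the mean inhibition of all tested compounds plus 3 SD, cut at about 73% in these data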;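 also: 0% = DMSO wells and 100% = reporter-only cells lacking LRH-1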
COUP-TFII inh: blocks human COUP-TFII nuclear receptor | hit rate 0.7% among 370,000 | P24468 | inhibition, % at 8.6 µM | AID 686940 | HEK293T NGFI-A luciferase reporter, luminescence;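 active = inhibition above a per-plate cutoff, mean inhibition of test wells between control levels plus 3 SD, cut at about 38% in these data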;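 also: cells cotransfected with COUP-TFII expression vector driving the NGFI-A reporter; 0% = median of COUP-TF2 test wells and 100% = reporter-only cells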
NCOA1 inh: inhibits human SRC1 coactivator. inhibition, % at 3.6 µM. HEK293 GAL4-SRC1 luciferase reporter, luminescence. hit rate 0.12% among 360,000. Q15788;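 active = inhibition above the campaign mean plus 3 SD, with each screening campaign given its own cutoff, cut at about 60% in these data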;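 also: 0% = DMSO treated cells and 100% = gossypol at 36 µM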
Gli-Sufu antag: antagonists of Gli-Sufu signaling | Sufu-KO-LIGHT fibroblasts, Gli luciferase reporter luminescence | inhibition, % at 5 µM | hit rate 0.74% among 340,000;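 active = inhibition above about 55%, limit read from the data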;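 also: 0% = DMSO-treated cells and 100% = wells with medium but no cells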
NCOA2 inhibitor: human SRC2 (NCOA2) inhibition | Q15596 | HEK293 GAL4-SRC2 luciferase reporter, luminescence | inhibition, % at 9 µM | hit rate 0.17% among 370,000 | AID 651957;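 active = inhibition above the mean inhibition of all tested compounds plus 3 SD, set per campaign, cut at about 52% in these data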;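 also: 0% = DMSO treated cells and 100% = cells given Gossypol at 36 µM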
Gli antag conf: confirmation of Gli-SUFU pathway antagonists; shares compounds with Gli-Sufu antag; Sufu-KO-LIGHT cells, Gli luciferase reporter, luminescence; inhibition, % at 5 µM; hit rate 40% among 2,500; AID 602428;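 active = mean inhibition at 5 µM reaching about 45%, limit read from the data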;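 also: plate controls were DMSO-treated cells for no effect and wells lacking cells for full effect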
SufuKO cytotox: counter-screen for Gli-SUFU antagonists: cytotoxicity | shares compounds with Gli-Sufu antag | Sufu-KO-LIGHT cells cytotoxicity, ATP luminescence | cytotoxicity, % at 5 µM | hit rate 32% among 2,500;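 active = mean cytotoxicity at 5 µM above about 25%, limit read from the data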;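 also: cells exposed to compound overnight for roughly 16 to 18 hours; plate controls were DMSO wells with cells for no effect and medium without cells for full effect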
Wnt3a cs: inhibits Wnt3a reporter, counter-screen for Gli-SUFU antagonists. hit rate 20% among 2,500. Wnt-LIGHT cells, Wnt3a-driven luciferase reporter, luminescence. shares compounds with Gli-Sufu antag. inhibition, % at 6.25 µM;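 active = mean inhibition above about 25%, limit read from the data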
Numbers without * were called inactive; / = not tested or not shown.

SMILES | NCOA3 inh | LRH-1 inv ag | COUP-TFII inh | NCOA1 inh | Gli-Sufu antag | NCOA2 inhibitor | Gli antag conf | SufuKO cytotox | Wnt3a cs
O=C(OCc1cn(Cc2ccc(F)cc2F)nn1)N1CCCC1 | / | / | 9.5 | / | / | 15.4 | / | / | /
Cc1cc(N2CCN(S(=O)(=O)c3ccc(Cl)c(Cl)c3)CC2)c2ccccc2n1 | 10.3 | 2.9 | 19.0 | 18.2 | 30.7 | 18.6 | / | / | /
CCC(C)[C@H](NC(=O)c1cn(CC)c2cc3c(cc2c1=O)OCO3)C(=O)NCCCn1ccnc1 (stereo partly specified) | -11.7 | -12.3 | 8.7 | -11.3 | 53.1 | -14.0 | 4.7 | -9.4 | 18.1
O=C(NCCc1ccccc1)C1CCC(CNS(=O)(=O)c2ccccc2)CC1 (stereo unspecified) | 4.1 | -12.8 | -5.6 | -22.8 | 50.1 | -5.7 | 9.9 | -6.7 | -18.4
CSc1nc2[nH]c3c(c2c2nncn12)CC(C)(C)OC3 | -4.6 | 16.6 | -5.3 | -17.4 | 98.5* | -26.0 | 26.9 | 5.5 | -15.4
COc1ccc2cc(C(=O)NCc3ccccc3)[nH]c2c1 | -15.3 | -43.6 | 14.2 | -11.7 | 51.0 | -22.1 | 30.6 | 10.7 | -59.2
CCn1c(-c2nonc2NC(=O)c2ccccc2)nc2ccccc21 | -0.9 | -1.7 | 1.0 | 1.4 | 69.8* | -6.1 | 27.3 | 11.6 | 23.7
CCCCNC(=O)C1(C(=O)C2CC2)CC(C(=O)OCC)=NO1 (stereo unspecified) | / | / | 5.5 | / | / | -32.2 | / | / | /
C[C@@H]1COC(=O)[C@@H](NC(=O)OCC2c3ccccc3-c3ccccc32)C/C=C\C[C@@H](CC(=O)N(CCO)Cc2ccccc2)C(=O)N1 | 3.7 | 10.8 | 10.4 | -3.6 | 75.1* | 0.1 | 70.1* | 20.6 | -3.6
COc1ccc2cc3c(N)nn(C(=O)c4ccc(F)cc4)c3nc2c1 | 48.7 | 19.7 | 34.2 | 60.1 | -21.5 | 30.7 | / | / | /
COc1cc(-n2c(C)nc3cc(C(=O)N4CCCN(C(C)=O)CC4)ccc32)cc(OC)c1OC | / | / | 3.6 | / | / | 9.7 | / | / | /
CCOc1cccc(-c2c(C(=O)N/N=C(\C)c3ccccn3)nnn2-c2nonc2N)c1 | 7.8 | -21.7 | 1.4 | 21.3 | 74.6* | 12.5 | 85.7* | 50.9* | 87.6*
O=[N+]([O-])c1ccc(S(=O)(=O)N2CCN(c3ccc(N4CCOCC4)nn3)CC2)cc1 | 2.9 | -7.7 | -4.7 | 2.7 | 55.0 | 9.3 | 32.6 | 19.4 | -20.9
COc1ccc(-n2c(-c3ccc(Br)cc3)c[n+]3c2CCC3)cc1 | 21.6 | 20.5 | 20.4 | -2.9 | 80.4* | -12.5 | 80.4* | 37.8* | 9.5
COC(=O)CN(C(=O)CSc1nnc(-c2cccc(OC)c2)o1)c1ccc(OC)cc1 | 5.6 | -2.7 | -9.9 | -8.7 | -6.5 | -10.2 | / | / | /
CCc1c(-c2cccc(Cl)c2)ncn1CCc1ccccc1OC | / | / | -7.4 | / | / | -16.1 | / | / | /
COC(=O)c1ccc(C(=O)OC)c(NC(=O)CSc2nnc(-c3ccccc3Cl)o2)c1 | 3.0 | 22.2 | 6.5 | -7.7 | 98.3* | 2.6 | 9.8 | 17.1 | -14.4
COC(=O)c1cc(-c2cccc(OC(F)(F)F)c2)c(=O)n2c1CCC2 | / | / | -3.3 | / | / | -5.3 | / | / | /
CCOC(=O)N1CCN(C(=O)CCCn2c(=S)[nH]c3ccsc3c2=O)CC1 | 10.5 | -9.6 | 27.0 | 2.5 | -35.5 | -33.0 | / | / | /
O=C(N/N=C/c1cc2ccccc2nc1Cl)[C@H]1C[C@@H]1c1ccccc1 | 12.8 | 3.9 | 7.8 | -7.7 | 73.4* | 18.1 | 36.9 | 17.4 | -59.1
COc1ccc(/C=N\N2CCN(Cc3ccccc3Cl)CC2)cc1 | -6.3 | 27.7 | 9.8 | 13.9 | 50.3 | 8.6 | 12.4 | 15.7 | -26.7
O=C(N[C@@H]1C/C=C\C[C@H](CC(=O)N(CCO)Cc2ccccc2)C(=O)NC[C@@H](c2ccccc2)OC1=O)OCC1c2ccccc2-c2ccccc21 | -3.5 | -15.6 | -3.5 | -2.6 | 66.9* | 25.1 | 65.0* | 25.6* | -5.9
Cc1ccc(C)c(NC(=O)Cn2cc(C(=O)C3CC3)c3ccccc32)c1 | 9.1 | -6.5 | 2.2 | -1.2 | 16.5 | -3.2 | / | / | /
N#Cc1nc(N2CCCCC2)nc(N2CCOCC2)n1 | -9.0 | 14.4 | 10.4 | -1.7 | -17.6 | 1.5 | / | / | /
CCOC(=O)N1CCN(C(=O)CCCCCn2c(=S)[nH]c3ccsc3c2=O)CC1 | 6.4 | -12.8 | -4.6 | -11.6 | 68.8* | 17.3 | 26.8 | 2.4 | 25.5*
SMILES | NCOA3 inh | LRH-1 inv ag | COUP-TFII inh | NCOA1 inh | Gli-Sufu antag | NCOA2 inhibitor | Gli antag conf | SufuKO cytotox | Wnt3a cs
C=CCN1[C@H](Cc2ccccc2)COc2cc(N3CCSCC3)ccc2S1(=O)=O | / | / | 20.1 | / | / | 24.0 | / | / | /
Cc1ccccc1N1C(=O)c2cccc([N+](=O)[O-])c2C1=O | 16.5 | 14.8 | -15.1 | 1.0 | 64.8* | 8.0 | 18.4 | 4.5 | 13.9
CCOC(=O)CN(C(=O)CSc1nnc(-c2cccc(OC)c2)o1)c1ccc(F)cc1 | 6.5 | -7.0 | 22.3 | 3.4 | 98.5* | 4.0 | 11.4 | 10.7 | -35.8
COc1ccc(C2CC(C(F)(F)F)n3nc(C(=O)N(C)Cc4cn(C)nc4C)c(Cl)c3N2)cc1 (stereo unspecified) | 22.3 | 2.0 | 10.4 | -16.6 | -0.1 | 4.8 | / | / | /
O=C(Cc1ccccc1)Nc1ccc(C(=O)NCC2COc3ccccc3O2)cc1 (stereo unspecified) | -19.3 | 33.9 | -5.9 | 8.5 | -7.1 | -8.2 | / | / | /
CC(C)(C)OC(=O)NCc1cc2c(cc1/C=C/S(=O)(=O)NCc1ccc(F)cc1)OCO2 | / | / | -22.1 | / | / | -10.4 | / | / | /
O=S(=O)(c1ccc(Br)cc1)c1nc(-c2ccco2)oc1NCC1CCCO1 (stereo unspecified) | 10.3 | 11.4 | 15.9 | -10.5 | 61.8* | -21.9 | 20.6 | 15.0 | 6.4
Clc1ccc([C@H]2OC[C@@]3(CNCCc4c[nH]c5ccccc45)CS[C@H](c4ccc(Cl)cc4)N23)cc1 | / | / | 5.0 | / | / | -8.0 | / | / | /
CCOCCCNC(=S)N1C2CCC1CC(NC(=O)Nc1ccc(C(=O)OCC)cc1)C2 (stereo unspecified) | 6.8 | 18.9 | 5.6 | 19.3 | 69.6* | -1.6 | 9.2 | 30.5* | -12.3
COC(=O)C1CN(CCc2ccccc2)CCS(=O)(=O)N1Cc1ccccc1 (stereo unspecified) | / | / | -3.6 | / | / | 5.0 | / | / | /
CC1CCCC(C)N1CCCNC(=O)CCn1c(=O)c2cccn2c2cccnc21 (stereo unspecified) | 22.1 | 17.4 | -0.1 | -17.5 | 6.1 | -23.1 | / | / | /
COC(=O)C(c1ccccc1)C(C(=O)OC)c1ccccc1 (stereo unspecified) | 1.2 | -0.9 | -15.9 | 6.2 | -5.6 | -19.1 | / | / | /
O=C(CSCc1ccc(Cl)cc1Cl)Nc1ccccc1C(=O)Nc1ccc(C(=O)O)cc1 | 9.2 | -18.1 | 8.8 | 9.5 | 53.9 | -32.6 | 21.4 | 7.5 | 4.6
O=C(CNC(=S)N(Cc1ccc(F)cc1)C1CCCCC1)NC1CC1 | 6.3 | 12.2 | 9.3 | 5.0 | 59.3* | -14.0 | 19.7 | 2.5 | 0.2
Nn1c(SCC(=O)NC2CCS(=O)(=O)C2)nc2scc(-c3ccccc3)c2c1=O (stereo unspecified) | 1.7 | 6.1 | -24.3 | 8.2 | 50.0 | -8.6 | 22.8 | -4.8 | 1.4
O=C(CSc1nc2sc3c(c2c(=O)n1-c1ccccc1)CCCC3)NCc1ccco1 | 41.6 | 56.7 | 8.9 | 50.0 | 64.0* | -14.8 | 27.8 | 3.9 | -8.1
CCOc1ccc(CCNC(=O)c2cc3ccsc3n2C)cc1OCC | / | / | 6.8 | / | / | 28.9 | / | / | /

Bioassay records deposited in PubChem by several laboratories.
